# Only some compounds are listed: those with a hit (about 2.1% of all), similar ones and a draw of the others.
# Abeta yeast res: qHTS for compounds that reverse cellular toxicity of Amyloid beta (A-beta) peptide in yeast: Primary Screen; AID 1347071, 2019; yeast expressing A-beta42, growth rescue, OD600, 48 h; response scale: 0% DMSO, 100% iron-clioquinol control; 410,000 compounds, 0.063% hits; Potency, µM (doses to about 46.1 µM), actives largely listed as activators; further: nearly all actives have a fitted effect of over 55% in size
#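 Growth rescue measured by 600 nm absorbance after 48 h yeast culture at 30 C with compound. Values normalized between DMSO and an equimolar ferric chloride plus clioquinol control.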
# aSyn rescue: qHTS of alpha-syn Inhibitors; Yeast expressing alpha-synuclein, growth rescue, BacTiter-Glo, 24 h; Potency, µM (doses to about 46.1 µM), most hits filed as activators; 370,000 compounds, 0.14% hits; further: nearly all actives have a fitted effect of over 65% in size
#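 Readout is rescue of growth in alpha-synuclein-expressing yeast, so inhibitors of toxicity appear as activators. Growth after 24 hr at 30 deg C in galactose medium is quantified by luminescence.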
# TDP43 rescue: qHTS of TDP-43 Inhibitors; 410,000 compounds, 1.8% hits; TDP-43 expressing yeast growth rescue, BacTiter-Glo, 24 h; Potency, µM (series often up to 46.1 µM), hits mostly activators; AID 652104, 2013; further: nearly all actives have a fitted effect of over 50% in size
#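 In this qHTS, compounds that restore growth of yeast expressing TDP-43 appear as activators. Cells (OD600=0.02, galactose medium, raffinose-pregrown) are incubated with compound 24 hr at 30 deg C and growth is quantified by BacTiter-Glo.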
# FUS suppressor: qHTS for Suppressors of FUS Proteinopathy: Primary screen using FUS-linked yeast assay. S. cerevisiae FUS-expressing, growth rescue, OD600, 24 h. Potency, µM (top dose mostly 76.6 µM), actives largely listed as activators. 390,000 compounds, 0.24% hits. AID 1347120, 2019; further: nearly all actives have a fitted effect of over 55% in size
#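 Yeast FUS proteinopathy model; galactose-induced FUS (2%), starting OD 0.005. Cpds in dilution series, 24hr, 30C, 99% humidity. Abs 600 nm growth. Pos ctrl CP55940 (top 92uM final); neg ctrl DMSO.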
# Hits are given with their value; – = inactive; ? = inconclusive; · = no result given; ! = repeats disagree; [ ] = another dose, or the depositor's remark. The call rests on the fitted dose curve; in most records, active means well fitted curve in the direction sought with a large enough effect; inconclusive means small, poorly fitted or top-dose-only effect, or another doubt; inactive means no such curve, though single readings can be large; an effect the other way counts as inactive or inconclusive.
SMILES,Abeta yeast res,aSyn rescue,TDP43 rescue,FUS suppressor
CCN(CC)C(=O)OCc1c(-c2cccc(OC)c2)ncc2ccccc12,–,–,11µM,–
O=C(NCc1ccc(C(F)(F)F)cc1)c1cccc2c(-c3cccnc3)coc12,–,–,13µM,–
Cc1cccc(N2CCN(C(=O)C3CCN(C(=O)c4cc5sccc5n4C)CC3)CC2C)c1 (configuration not stated),?,·,–,31.6µM
C=C1C=C(C(F)F)n2ncc(C(=O)Nc3ccc(Br)cc3C(F)(F)F)c2N1,·,–,·,·
O=C(NCc1ccc(F)cc1)c1ccc(CSCc2cccc(Cl)c2)o1,–,·,22µM,?
NC(=O)c1ccc(N2CCN(c3ncc(C(F)(F)F)cc3Cl)CC2)cc1,–,–,–,–
O=C(OCn1nnc2ccccc2c1=O)c1ccc(S(=O)(=O)N2CCOCC2)cc1,–,–,–,–
CCOc1ccc(/C=C2\SC(=S)NC2=O)cc1OC,–,–,–,–
Cc1c(O)ccc2c1OC(C)(C)CC2,·,–,·,·
COc1cc(NC(=O)CSc2nc3nc(C)c(Cc4ccc(C)cc4)c(C)n3n2)cc(OC)c1,–,·,–,32µM
CCc1c(C)c2ccc3c(c2oc1=O)CN(Cc1ccccc1)CO3,–,4.47µM,–,–
C=CCN1[C@@H](C)COc2cc(N3CCSCC3)ccc2S1(=O)=O,·,·,·,–
COC(=O)N/N=C/c1ccc(-c2ccccc2Cl)o1,–,–,20µM,–
Cc1ccc(NC(=O)/C=C\C(=O)O)c([N+](=O)[O-])c1,–,–,?,·
CCOC(=O)N1CCN(S(=O)(=O)c2ccc(C(=O)NNc3nc4cc(C)cc(C)c4s3)cc2)CC1,–,–,5.6µM,–
C=CC[C@@]1(c2ccc(Br)cc2OC)Oc2ccccc2-c2nccnc21,·,·,·,–
CC(=O)N1CCc2c(sc3c2c(=O)n(Cc2ccccc2)c(=O)n3Cc2ccccc2Cl)C1,–,·,16µM,–
CN(c1ccc(/C=C/c2ccccc2)cc1)P1(=O)NCCCO1 (configuration not stated),·,–,·,·
O=C1OC(Sc2ccccc2)(c2ccccc2)c2ccccc21 (configuration not stated),–,–,11.2µM,–
CCCCNC(=S)N1CCN(c2ccccc2Cl)CC1,–,–,13µM,–
Cc1ccc(S(=O)(=O)NC(=O)c2ccccc2F)cc1,–,–,?,–
CCOC(=O)Cc1csc(NC(=O)Cc2ccccc2)n1,–,–,–,–
Cc1cc2occ(CC(=O)N(C)CC(=O)Nc3ccccc3C(F)(F)F)c2cc1C,–,–,20µM,–
O=C(Cc1ccc2c(c1)OCO2)N1CCC(n2nc(-c3ccccc3)oc2=O)CC1,·,·,·,–
COP(=O)(O)C(Cc1ccccc1)NC(=O)OCc1ccccc1 (configuration not stated),·,·,·,–
SMILES,Abeta yeast res,aSyn rescue,TDP43 rescue,FUS suppressor
CCOc1ccc(-n2c(SCC(=O)c3ccccc3Cl)nnc2-c2ccncc2)cc1,·,·,·,18µM
Cc1cccc(-n2ccnc2SCC(=O)Nc2nccs2)c1,–,–,–,–
COc1cc(C=Nn2c(-c3n[nH]c4c3CCC4)n[nH]c2=S)ccc1OCc1ccccc1,·,·,·,–
O=S(=O)(c1ccc(F)cc1)N1CCN(c2nc(-c3cccc(Br)c3)nc3ccccc23)CC1,·,–,·,·
Nc1c(Br)cc(/C=C/c2ccnc3ccccc23)cc1Br,·,–,·,·
Nc1ccc2nc(SCC(=O)c3ccccc3)sc2c1,–,–,?,–
S=c1[nH]nc(COc2ccc(Cl)cc2)n1Cc1ccco1,12.6µM,–,?,–
COC(=O)c1ccc(NCc2cc(O)ccc2O)cc1O,–,–,–,·
CC1(C(=O)NCc2ccc(Cl)cc2)CCN1C(=O)Cc1ccc(Cl)cc1Cl (configuration not stated),–,?,32µM,–
N/C(=N\OC(=O)c1ccc2c(c1)OCO2)c1cccc(Br)c1,–,–,6.3µM,–
Cc1cccc(C)c1-n1c(C)cc(/C=N/NC(N)=S)c1C,?,–,11.2µM,?
O=C(ON=C1CCN(S(=O)(=O)c2ccccc2)CC1)c1ccccc1,–,–,20µM,–
COC(=O)[C@]1(Cc2ccccc2)N[C@H](c2ccc(-c3cccc(Cl)c3)cc2)[C@@H]2C(=O)N(C)C(=O)[C@@H]21,–,–,–,14µM
CC1CCN(C(=O)C(C)OC(=O)CSc2ccc([N+](=O)[O-])cc2)CC1 (configuration not stated),–,–,35.5µM,–
C[C@H]1[C@H](N(C)C)CC[C@@]23CCCN2C(=O)CCC[C@@H]13,·,·,·,–
Cc1ccc(NC(=O)O/N=C/c2ccc(F)cc2)cc1,–,–,–,–
CCC(=O)N1c2nc(C(C)C)nn2C2(CCCCC2)[C@@H]2CCCC[C@@H]21,–,·,–,–
CCn1c(SCc2nc(-c3ccccc3)no2)nnc1-c1ccco1,–,–,18µM,–
Clc1ccc(-n2nnnc2-c2cnc3ccccc3c2-c2ccccc2)cc1,–,?,?,–
Cc1ccc(C(=O)Nc2cccc(N(C)S(C)(=O)=O)c2)cc1S(=O)(=O)Nc1ccccc1,–,–,–,35µM
Cc1ccc(CNC(=O)c2cc(-c3ccccc3C)nn2CC2CC(c3cccnc3)=NO2)cc1 (configuration not stated),–,–,?,–
CC1CCN(C(=O)CCNS(=O)(=O)c2ccc(Br)cc2)CC1,–,3.55µM,–,–
Cc1ccc(-n2ncc3c(NC4CCCCCC4)ncnc32)cc1Cl,–,·,?,–
CSc1nc(N2CCOCC2)c2c3c(sc2n1)CCCC3,–,–,15.8µM,?
CCSc1ccc(-c2cc(NC=O)c3ncc(-c4cccc(C(=O)NCCN(C)C)c4)n3c2)cc1,–,–,–,–
SMILES,Abeta yeast res,aSyn rescue,TDP43 rescue,FUS suppressor
O=C(Cn1cc2c(n1)CCCC2)Nc1cc(C(F)(F)F)ccc1Cl,–,·,–[9.22 µM],–
CC(C)c1nc2sc3c(=O)[nH]cnc3c2c2c1CCC2,–,–,–,–
Cc1ccccc1CSCc1ccc(C(=O)NCCc2ccccc2)o1,–,–,35µM,–
Cn1cccc1/C=C(/C#N)C(N)=S,–,–,–,–
CN(C)S(=O)(=O)Oc1ccsc1C(=O)Nc1ccc(C(F)(F)F)cc1,?,–,–,–
COC(=O)[C@@H]1N=C(c2ccc(OC)cc2)O[C@]12C(=O)N(Cc1cn(-c3ccccc3)nn1)c1cccc(Cl)c12,·,·,·,–
COc1ccc(-c2sc3ccc(N4CCOCC4)cc3c2C#CCO)cc1,–,–,14µM,–
Cc1nc(-c2ccc(F)cc2)sc1CCNC(=O)c1cccs1,–,·,8.9µM,–
COc1ccc(NC(=O)COc2ccccc2C(=O)Nc2ccccc2)cc1,·,–,·,·
CCc1ccc(S(=O)(=O)N(C(=O)c2ccncc2)c2ccc3oc(C)c(C(=O)OC)c3c2)cc1,–,·,20µM,–
Clc1ccc(-c2nc3cnccn3c2NC2CCCC2)cc1,–,–,13µM,–

# High-throughput results: PubChem BioAssay, National Center for Advancing Translational Sciences (NCATS)
